From PubChem BioAssay
This is a sample that favours compounds with a hit; in the whole collection about 7.5% have one here.
KinaseGlo FLuc = Counterscreen for Luciferase (Kinase-Glo TM) Inhibition; 200,000 tested, 0.28% active; Kinase-Glo luciferase, ATP luminescence, 8 min; AID 1379, 2008; Potency, µM (highest dose often 38.3 µM), inactives show top-dose activity change, negative = inhibition, hits mostly inhibitors; Luciferin 4-monooxygenase (Photuris pensylvanica), Q27757; also: % is scaled to controls: 0 for no effect and ±100 for the full control effect; nearly all actives have a fitted effect of over 60% in size
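Inhibition of Kinase-Glo luciferase light generation was assessed at 10 uM ATP in pH 7.2 imidazole buffer, with luminescence measured after eight minutes at ambient temperature.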
SMN2 splice up = qHTS Assay for Enhancers of SMN2 Splice Variant Expression | HEK293 SMN2-luciferase splicing reporter, luminescence, 30-36 h | Potency, µM (highest dose often 46.1 µM), inactives show at the top dose activity change, positive = activation, actives largely listed as activators | 210,000 tested, 2.8% active | AID 1458, 2008; also: % of control where 0% means no effect; nearly all actives have a fitted effect of over 55% in size
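HEK293 cells carry an SMN2 minigene-luciferase reporter in which exon 7 inclusion puts luciferase in frame. Cells were seeded at 2000 cells/well, attached for 10-12 hours, then exposed to compounds for 30-36 hours at 37C before ONE-Glo luminescence.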
ELG1 genotoxic = qHTS screen for small molecules that induce genotoxicity in human embryonic kidney (HEK293T) cells expressing luciferase-tagged ELG1. Potency, µM (highest dose often 46 µM), without a hit: top-dose activity change, positive = activation, hits mostly activators. 330,000 tested, 1.3% active. HEK293T ELG1-luciferase reporter, luminescence, 16 h; also: % of control where 0% means no effect; nearly all actives have a fitted effect of over 60% in size
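ELG1-luciferase HEK293T cells, 2,000/well; compound pinned in; 16 hr, 37 °C, 5% CO2; ONE-Glo, 30 min RT; luminescence on CCD imager.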
NPC1 prom act = qHTS Assay for NPC1 Promoter Activators. Huh7 NPC1 promoter luciferase reporter, 24 h. Potency, µM (doses to about 9.22 µM), without a hit: top-dose activation, usual class: activators. 320,000 tested, 2.4% active. AID 485313, 2010; also: % of control where 0% means no effect; nearly all actives have a fitted effect of over 60% in size
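In 1536-well qHTS, Huh7 cells harboring an NPC1 promoter–luciferase construct received compound for 24 h; activation was quantified by luminescence following luciferase reagent addition.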
Rab9 promoter act = qHTS Assay for Rab9 Promoter Activators | Potency, µM (doses to about 9.22 µM), without a hit: top-dose activation, negative = inhibition, usual class: activators | Huh7 Rab9 promoter-luciferase reporter, luminescence, 24 h | 320,000 tested, 2.8% active; also: % of control where 0% means no effect; nearly all actives have a fitted effect of over 60% in size
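Luminescence from Amplite-detected luciferase (10 minutes, ambient) reports Rab9 promoter activation. Before that, stable Rab9-luciferase Huh7 cells (1500/well, reduced-serum OP-MEM I plus 10% FBS) were exposed to compound for 24 hours at 37C.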
FLuc counter = qHTS profiling assay for firefly luciferase inhibitor/activator using purifed enzyme and Km concentrations of substrates (counterscreen for miR-21 project) | Luciferin 4-monooxygenase (Photinus pyralis), P08659 | purified FLuc, Km substrates, luminescence inhibition | Potency, µM (doses to about 57.5 µM), for inactives: top-dose activity change, negative = inhibition, usual class: inhibitors | 360,000 tested, 6.9% active;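 also: plate controls were vehicle for no effect and reference inhibitor for full effect; nearly all actives have a fitted effect of over 55% in size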
Target sequence (P08659 whole entry, looked up): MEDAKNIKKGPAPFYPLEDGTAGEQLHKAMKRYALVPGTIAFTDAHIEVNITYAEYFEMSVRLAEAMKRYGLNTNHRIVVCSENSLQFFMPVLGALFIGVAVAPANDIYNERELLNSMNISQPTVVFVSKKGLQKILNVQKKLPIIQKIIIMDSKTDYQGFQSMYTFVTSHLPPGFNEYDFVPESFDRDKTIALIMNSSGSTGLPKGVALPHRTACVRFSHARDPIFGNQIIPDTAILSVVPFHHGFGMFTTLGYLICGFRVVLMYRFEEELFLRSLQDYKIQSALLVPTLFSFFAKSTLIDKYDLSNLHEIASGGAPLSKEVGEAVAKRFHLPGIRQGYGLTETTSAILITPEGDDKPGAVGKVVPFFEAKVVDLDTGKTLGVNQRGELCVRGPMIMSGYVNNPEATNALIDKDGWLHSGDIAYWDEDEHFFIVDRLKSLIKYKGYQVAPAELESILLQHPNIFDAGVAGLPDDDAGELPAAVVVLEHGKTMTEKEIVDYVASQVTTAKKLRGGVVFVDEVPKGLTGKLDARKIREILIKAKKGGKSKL
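Purified P. pyralis luciferase (10nM final) with 10uM D-luciferin and 10uM ATP (Km levels) in 50mM Tris acetate pH 7.5, 10mM Mg acetate, 0.01% Tween-20, 0.05% BSA; qHTS 6-point titration, ~60 µM downward; luminescence read.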
* hit, by the source's call; u = inconclusive; x = no result given; [ ] = remark or other dose. Calls follow the shape of the dose curve; as a rule, active = well fitted curve in the direction sought with a large enough effect; inconclusive = small, poorly fitted or top-dose-only effect, or another doubt; inactive = no such curve, though single readings can be large; an effect the other way counts as inactive or inconclusive. Potency is read from the fitted curve at half-maximal effect.

SMILES	KinaseGlo FLuc	SMN2 splice up	ELG1 genotoxic	NPC1 prom act	Rab9 promoter act	FLuc counter
O=C(Nc1nc2ccccc2c2nc3ccccc3n12)c1ccc(F)cc1	3%	-22%	-9%	-2%	-5%	0%
Cc1ccc(C(=O)Nc2cccc(NC(=O)CN3CCCCC3)c2)cc1	x	x	1%	12%	9%	19µM*
c1ccc(Nc2scc(-c3ccccc3)[n+]2Cc2ccco2)cc1	1%	-7%	u	-4%	u	17µM*
O=C(/C=C/c1ccccc1)Nc1ccc(Cl)cn1	1%	13µM*	u	u	u	2.7µM*
O=C(Nc1cccnc1)c1ccc(COc2ccccc2Cl)o1	-2%	-30%	1%	0%	0%	u
COc1ccc(S(=O)(=O)NCCc2csc3nc(-c4ccc(OC)c(OC)c4)nn23)cc1C	x	x	x	x	x	-14%
O=C(CCOc1ccccc1)Nc1ccc(Br)cc1	x	x	17%	u	3.2µM*	u
Clc1ccccc1Cn1c(/C=C/c2ccco2)nc2ccccc21	-6%	0%	-1%	-2%	2%	11µM*
CC(=O)CCC(=O)OCC(=O)c1ccc(C(F)(F)F)cc1	x	x	-6%	0%	1%	-28%
Cc1ccc2nc(NC(=O)c3ccc(OCC4CCCO4)cc3)sc2c1 (stereo not given)	0%	-45%	-6%	u	u	3µM*
O=C(N/N=C/c1cccc(NC(=O)c2ccc(Cl)cc2)c1)c1ccc(O)cc1	x	x	-2%	2.5µM*	4µM*	1.3µM*
O=C(Nc1ccc2c(c1)CCC2)c1ccccc1F	-17%	4.5µM*	u	0.89µM*	0.71µM*	3µM*
CCOc1ccc(Cc2nc(-c3nonc3N)no2)cc1OCC	3%	10%	2%	8%	10%	2%
C/C(=N\NC(=O)C1CC1c1ccccc1)c1cccs1 (stereo not given)	-7%	13%	-1%	1%	3%	5%
CCn1c(SCC(=O)Nc2cc(C(C)(C)C)nn2-c2ccccc2)nnc1-c1cccs1	1%	-27%	-3%	-7%	-14%	1%
C[C@@H]1CC[C@H]2[C@H](C)[C@H]3CC[C@H]4C5[C@@H](O)CC6=CC(=O)CC[C@]6(C)[C@H]5C[C@H]4C3C(=O)N2C1 (stereo not given in full)	2%	1%	x	x	x	x
CCOC(=O)c1cnn(-c2ccccn2)c1N	-12%	x	u	4µM*	4µM*	21µM*
O=C(Nc1cccc(C(F)(F)F)c1)C1CCCN(S(=O)(=O)c2cccc3nonc23)C1 (stereo not given)	x	-3%	x	x	x	2%
CCOc1ccc(C(=O)N2CCc3cc(OC)c(OC)cc3C2COc2ccc3c(C)cc(=O)oc3c2)cc1OCC (stereo not given)	x	14%	x	x	x	-1%
O=C(Nc1ccc2c(c1)OCO2)c1cc(-c2ccncc2)nc2ccccc12	-7%	13%	-2%	2%	5%	u
C/C(=N\Nc1ccccc1)c1cccc(N)c1	x	x	u	22%	u	21µM*
O=C(CSc1nnc(NC(=O)c2c(F)cccc2F)s1)NC1CC1	x	x	6%	-2%	-2%	-6%
COc1cccc(C2NC(=O)c3ccccc3O2)c1OC (stereo not given)	-2%	-15%	0%	-1%	8%	-3%
CN(C)C(=O)c1cc(C(=O)c2ccc(F)cc2Cl)c[nH]1	x	x	13%	u	25%	u
CC(C)(C)c1ccc(-c2csc(NNC3=NCCCCC3)n2)cc1	-4%	-15%	u	2%	-1%	15µM*
SMILES	KinaseGlo FLuc	SMN2 splice up	ELG1 genotoxic	NPC1 prom act	Rab9 promoter act	FLuc counter
Cc1cc(N=NC(=O)c2ccccc2O)c2ccccc2c1O	-6%	-10%	-7%	u	3.2µM*	11µM*
CC1CCc2c(sc(NC(=O)c3cc(-c4cccc(Cl)c4)on3)c2C(N)=O)C1 (stereo not given)	x	5%	x	x	x	3%
O=C(Nc1ccc(Cl)cc1)c1csc(Cc2ccccc2)n1	2%	u	u	22%	u	5.4µM*
CCC12CN3CC(C)(CN(C1)C3c1ccccc1C)C2=O (stereo not given)	x	14%	x	x	x	1%
O=C(O)/C=C\C(=O)Nc1ccccc1C#Cc1ccc(Br)cc1	2%	-5%	13%	-1%	16%	27µM*
O=C(N[C@H]1/C=C\[C@@H](O)CCCC1)OCc1ccccc1	x	x	15µM*	x	x	x
c1cnn(-c2cncc(-n3cccn3)n2)c1	-20%	x	5%	2%	26%	-16%
CC(C)(C)c1ccc(OCc2nc3ccccc3n2CCOc2ccccc2)cc1	x	-35%	x	x	x	-5%
CCOC(=O)Nc1ccc(C(=O)/C=C/c2ccccc2)cc1	x	x	7%	17%	-49%	17µM*
CCOc1ccc2nc(N3CCCC(C(=O)NCCCN4CC(C)CC(C)C4)C3)sc2c1 (stereo not given)	x	x	2%[9.26 µM]	3%	0.89µM*	u
CC(C)c1ccc(/C=N/N2CCCCC2)cc1	-10%	u	u	21%	3.2µM*	1.5µM*
c1ccc(-c2ccc(-c3csnn3)cc2)cc1	-6%	u	13%	2.2µM*	2µM*	u
C(=N\Nc1ccccc1)/c1ccc(N2CCOCC2)cc1	-3%	18µM*	u	3.2µM*	2.8µM*	7.6µM*
COc1cccc(CNC(=O)CN2C(=O)N(c3c(C)cccc3C)S(=O)(=O)c3ccccc32)c1OC	x	x	x	x	x	-5%
COc1ccc(C(=O)Nn2cnc3scc(-c4cccs4)c3c2=O)c(O)c1	1%	13µM*	7.3µM*	2.8µM*	2.5µM*	15µM*
O=C(O)CCC(=O)NNC(=O)c1cccc(Cl)c1	2%	8%	2%	0%	-4%	6%
COc1ccc(Nc2nccc(-c3cccc(N)c3)n2)cc1	x	x	0%	1.8µM*	u	2.7µM*
Cc1ccc(N=C2NC(=O)/C(=C/C=C/c3ccco3)S2)cc1	0%	u	9%	2%	-2%	u
NC(=O)c1c(NC(=O)c2cc3ccccc3o2)sc2c1CCC2	-12%	2.2µM*	0.92µM*	0.32µM*	0.22µM*	0.43µM*
Cc1cc(/C=C2/NC(=S)NC2=O)c(C)n1-c1cccnc1	-24%	u	21%	24%	u	5.4µM*
Cc1nn(CCO)c(N)c1C1(O)C(=O)Nc2c(Cl)cc(Cl)cc21 (stereo not given)	-1%	-8%	1%	6%	-3%	-1%
COCCNC(=O)/C(C#N)=C/c1ccc(C(=O)O)cc1	1%	-2%	-2%	-3%	0%	3%
CC(=O)Nc1ccc(S(=O)(=O)N2CCC(c3nnnn3-c3ccccc3)CC2)cc1	x	-1%	x	x	x	0%
COc1ccc(NC(=O)CN(C)C(=O)c2cc(-c3ccc(Cl)cc3)nc3ccccc23)cc1	x	x	-43%	2%	-1%	24µM*
COc1ccc(CCNC(=O)C2CC(c3cccc([N+](=O)[O-])c3)=NO2)cc1 (stereo not given)	10%	u	18%	u	u	15µM*
